A selection: hits, their analogues and other compounds. The true share with any hit is near 2.6%.
NOD2 RIPK2 PPI: blocks binding of human NOD2 to RIPK2 | O43353 | CHO BLA complementation NOD2-RIPK2, CCF4 ratio | inhibition, % at 4.98 µM | actives 0.38% (n = 360,000) | AID 624267; in the data active means inhibition above about 21%;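 further: 0% = vehicle only and 100% = reference blocker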
TLR9-MyD88 block: inhibitors of human TLR9-MyD88 binding | Q9NR96+Q99836 | CHO BLA complementation TLR9-MyD88, CCF4 FRET ratio | inhibition, % at 4.98 µM | actives 0.21% (n = 340,000);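 active means inhibition above the mean over all tested compounds plus 3 SD, cut at about 21% in these data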;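 further: 0% = DMSO only wells and 100% = clavulanate BLA inhibitor control wells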
Target sequence (Q99836 whole entry, looked up): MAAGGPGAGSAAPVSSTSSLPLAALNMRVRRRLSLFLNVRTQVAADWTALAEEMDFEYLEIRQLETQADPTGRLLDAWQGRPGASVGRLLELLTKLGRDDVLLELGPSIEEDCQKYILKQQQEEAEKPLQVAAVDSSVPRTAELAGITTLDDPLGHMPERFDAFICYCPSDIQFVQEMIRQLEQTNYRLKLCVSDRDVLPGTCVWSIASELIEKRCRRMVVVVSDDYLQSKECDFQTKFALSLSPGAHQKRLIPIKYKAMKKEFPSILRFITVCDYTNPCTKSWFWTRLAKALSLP
Target sequence (Q9NR96 whole entry, looked up): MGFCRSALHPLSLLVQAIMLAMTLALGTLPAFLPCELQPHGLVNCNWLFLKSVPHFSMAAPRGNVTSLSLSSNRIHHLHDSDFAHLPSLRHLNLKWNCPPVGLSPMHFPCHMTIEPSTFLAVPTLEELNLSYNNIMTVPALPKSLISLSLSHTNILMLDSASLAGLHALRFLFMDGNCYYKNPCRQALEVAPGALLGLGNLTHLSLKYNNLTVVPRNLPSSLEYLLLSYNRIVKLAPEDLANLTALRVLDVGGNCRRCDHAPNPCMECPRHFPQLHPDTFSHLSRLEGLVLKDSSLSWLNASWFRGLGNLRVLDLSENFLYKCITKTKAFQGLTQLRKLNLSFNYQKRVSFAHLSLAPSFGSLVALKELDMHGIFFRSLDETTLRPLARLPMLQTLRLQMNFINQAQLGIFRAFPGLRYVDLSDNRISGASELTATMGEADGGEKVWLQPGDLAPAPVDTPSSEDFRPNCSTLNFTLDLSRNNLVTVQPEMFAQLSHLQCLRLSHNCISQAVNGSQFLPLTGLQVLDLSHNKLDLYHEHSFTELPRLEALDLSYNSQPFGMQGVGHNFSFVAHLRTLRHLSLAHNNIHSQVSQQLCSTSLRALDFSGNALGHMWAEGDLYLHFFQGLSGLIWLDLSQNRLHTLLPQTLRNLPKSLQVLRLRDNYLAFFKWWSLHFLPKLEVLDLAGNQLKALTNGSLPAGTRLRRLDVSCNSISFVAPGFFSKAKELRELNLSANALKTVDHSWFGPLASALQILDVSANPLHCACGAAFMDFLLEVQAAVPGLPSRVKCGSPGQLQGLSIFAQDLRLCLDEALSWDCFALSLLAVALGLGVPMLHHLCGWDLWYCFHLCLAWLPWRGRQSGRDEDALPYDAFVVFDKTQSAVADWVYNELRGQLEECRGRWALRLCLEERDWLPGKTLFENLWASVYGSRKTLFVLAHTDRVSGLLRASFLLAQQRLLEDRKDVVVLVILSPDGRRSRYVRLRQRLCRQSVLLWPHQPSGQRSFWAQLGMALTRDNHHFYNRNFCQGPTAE
Exocytosis inh: lytic granule exocytosis inhibition | TALL-104 LAMP-1 surface exposure, flow cytometry; cells stimulated with thapsigargin and PMA | AID 651702 | inhibition, % at 10 µM | actives 0.66% (n = 360,000);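 active means inhibition above about 55%, limit read from the data; inconclusive means no clear call, values can overlap the other calls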
TLR4-MyD88 BLA: blocks binding of human TLR4 to MyD88. AID 861. inhibition, % at 8.4 µM. O00206+Q99836. actives 0.18% (n = 200,000). HeLa CL3-4 TLR4/MyD88 BLA complementation, FRET ratio; in the data active means inhibition above about 25%;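 further: 0% = vehicle and 100% = reference inhibitor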
ABHD5-PLIN5 inh: inhibitors of human ABHD5-perilipin-5 interaction; Q00G26+Q8WTS1; Split G. princeps luciferase complementation, luminescence, 4 h; inhibition, % at 4 µM; actives 0.78% (n = 360,000);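 active means inhibition above the mean inhibition across every tested compound plus 3 SD, cut at about 22% in these data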;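 further: 0% = DMSO only wells and the 100% control is not disclosed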
PRMT1 FP inh: inhibitors of human PRMT1. actives 1.3% (n = 370,000). AID 652257. inhibition, % at 2.79 µM. recombinant PRMT1, activity-based probe fluorescence polarization. Q99873;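 active means inhibition above about 21% made by adding two undisclosed values, limit read from the data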
ABHD5-PLIN5 conf: confirmation of human ABHD5-PLIN5 interaction inhibitors; actives 67% (n = 2,200); shares compounds with ABHD5-PLIN5 inh; inhibition, % at 4 µM; AID 651612; biochemical ABHD5-PLIN5 interaction, luminescence; in the data active means inhibition above about 23%;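 further: 0% = DMSO vehicle wells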
HNF4 split-luc: HNF4 split-luciferase signal hit, counter-screen; shares compounds with ABHD5-PLIN5 inh; inhibition, % at 4 µM; HNF4 dimerization, luminescence, biochemical; AID 651674; actives 77% (n = 2,200);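 active means mean inhibition across replicate wells exceeding the computed hit threshold, cut at about 13% in these data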;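 further: light from luciferase halves that rejoin when HNF4 fusion proteins dimerize; 0% = DMSO only wells and the 100% control is not given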
NOD2-RIPK2 conf: NOD2-RIPK2 interaction inhibition confirmed. CHO cells, NOD2-RIPK2 BLA complementation, CCF4 FRET. shares compounds with NOD2 RIPK2 PPI. AID 624370. inhibition, % at 4.98 µM. actives 70% (n = 1,200);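 active means mean inhibition across replicates above a set limit taken from the earlier primary screen, cut at about 21% in these data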;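 further: 0% = DMSO-only wells and the high end = clavulanate BLA-blocked wells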
NOD2 BLA counter: counter-screen for NOD2-RIPK2 interaction inhibitors: BLA reporter; shares compounds with NOD2 RIPK2 PPI; CHO BLA reporter, CCF4 FRET ratio, counterscreen; inhibition, % at 4.98 µM; actives 57% (n = 1,200);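 active means mean inhibition above the low-control mean inhibition plus three low-control SD, cut at about 11% in these data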;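 further: 0% = DMSO only wells and 100% = clavulanate high control wells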
* = called active by the depositor; ? = inconclusive; nt = no result shown.

SMILES | NOD2 RIPK2 PPI | TLR9-MyD88 block | Exocytosis inh | TLR4-MyD88 BLA | ABHD5-PLIN5 inh | PRMT1 FP inh | ABHD5-PLIN5 conf | HNF4 split-luc | others
Cc1cccc(C)c1NC(=O)C[N+](C)(C)CC(O)COc1cccc2ccccc12 (configuration not stated) | -5.7 | 0.3 | -3.1 | -1.0 | 46.7* | 3.7 | 34.1* | 17.5*
COc1ccc(Oc2ccc(/C=C/C(=O)c3ccc(O)cc3)cc2[N+](=O)[O-])cc1 | -48.4 | 0.9 | 5.7 | -12.0 | 27.6* | 0.6 | 80.4* | 65.1*
c1coc(-c2nc3ccccc3nc2-c2ccco2)c1 | 5.4 | -3.0 | 10.3 | -6.1 | 34.0* | 42.2* | 93.3* | 85.6*
COc1cccc(Cn2cc(COC(=O)NCCc3c[nH]c4ccccc34)nn2)c1 | nt | nt | nt | nt | nt | 0.6 | nt | nt
Cc1ccc(-n2nnnc2Sc2ccc(S(=O)(=O)NCCN(C)C)cc2[N+](=O)[O-])cc1 | 7.0 | -1.6 | 7.3 | 9.9 | 31.2* | 5.6 | 19.4 | 34.2*
CC1CC(C)CN(C(=O)CN2C(=O)NC(c3ccccc3)(c3ccccc3)C2=O)C1 (configuration not stated) | 4.5 | 10.1 | 2.2 | nt | 34.3* | 0.9 | 2.8 | 3.3
CCCCn1c2nc3ccccc3nc2c2c(=O)n(-c3ccccc3)cnc21 | -13.2 | -2.1 | -1.7 | 0.9 | 2.9 | 2.4 | nt | nt
Cc1cccn2c(=O)c(/C=C(\C#N)S(=O)(=O)c3ccccc3)c(N3CCCCC3)nc12 | -12.3 | nt | -2.0 | nt | 3.5 | 2.2 | nt | nt
CCOC(=O)c1c(CSc2ccccc2)oc2cc(Br)c(O)c(CN(C)C)c12 | -4.3 | 1.3 | 3.8 | nt | 10.3 | -1.4 | nt | nt
O=C(c1ccccc1NS(=O)(=O)c1ccc([N+](=O)[O-])cc1[N+](=O)[O-])N1O[C@@H]2C=C[C@H]1C2 | -0.1 | -6.5 | -2.0 | nt | 27.2* | 16.7 | 48.7* | 74.0*
O=C(Nc1cccc(C(F)(F)F)c1)/C(=C/c1ccco1)NC(=O)c1cccs1 | -15.3 | 8.9 | 2.7 | 11.4 | 30.4* | 15.8 | 9.7 | 11.4
CCc1nnc(NC(=O)c2nc(S(=O)(=O)Cc3cccc(C)c3)ncc2Cl)s1 | 34.2* | 7.5 | ? | nt | 33.0* | 4.8 | 81.5* | 49.2* | NOD2-RIPK2 conf=28.1*;NOD2 BLA counter=19.4*
Cc1[nH]c2ccccc2c(=O)c1C(=O)/C=C/c1ccccc1 | 6.9 | -1.2 | -1.4 | nt | 31.7* | -3.5 | 63.1* | 55.5*
COc1ccccc1NC(=O)c1cc(-c2ccc(C)o2)nc2ccccc12 | -6.8 | -1.1 | 11.6 | nt | 8.2 | 19.6 | nt | nt
CCc1nnc(NC(=O)c2nc(S(=O)(=O)Cc3ccc(C)cc3)ncc2Cl)s1 | 26.4* | 7.8 | 11.3 | nt | 24.8* | 3.9 | 68.3* | 43.3* | NOD2-RIPK2 conf=34.5*;NOD2 BLA counter=22.5*
CCOc1cccc2cc(-c3nnc(NCc4ccco4)s3)c(=O)oc12 | 2.5 | 14.9 | -4.3 | 21.5 | 48.2* | 2.9 | 28.7* | 35.0*
CCSc1ccc2c(c1)N(CCCN1CCN(C)CC1)c1ccccc1S2 | -0.5 | -1.5 | 34.3 | nt | 23.9* | 2.0 | 35.7* | 8.4
O=C(C[n+]1cccc(NC(=O)c2ccccc2)c1)c1ccc(NC(=O)c2ccccc2)cc1 | -8.5 | -11.4 | -3.2 | 0.6 | 23.8* | -2.0 | 14.2 | -2.5
CC(NC(=O)/C(C#N)=C/c1ccc(C(=O)O)cc1)c1ccccc1 (configuration not stated) | -2.5 | -12.4 | -2.2 | nt | 23.9* | 1.8 | 46.9* | 30.3*
CC(C)C(Cl)=NOC(=O)Nc1ccc(S(N)(=O)=O)cc1 | 12.4 | -1.3 | 4.3 | nt | 28.9* | 12.3 | 68.5* | 87.2*
O=C1CC(SCc2nc3ccccc3[nH]2)C(=O)N1c1ccc(F)cc1 (configuration not stated) | 5.7 | 0.2 | 6.8 | 3.5 | -12.7 | 13.5 | nt | nt
O=C(C[n+]1ccccc1)N1CCCc2ccccc21 | -7.8 | 4.9 | -2.6 | -5.9 | -2.2 | -5.1 | nt | nt
COc1ccc(C(=O)NNC(=O)c2ccc3ccccc3n2)cc1 | 0.8 | -13.8 | 1.6 | nt | 6.6 | -1.9 | nt | nt
C=C(CN(C)C)C(=O)c1ccc(OC2OC(COC(C)=O)C(OC(C)=O)C(OC(C)=O)C2OC(C)=O)cc1 (configuration not stated) | 26.8* | 7.8 | 2.9 | nt | 39.2* | 3.1 | 99.2* | 106.3* | NOD2-RIPK2 conf=73.7*;NOD2 BLA counter=24.3*
Cn1cc(C(=O)N/N=C/C(Br)=C\c2ccccc2)ccc1=O | 4.0 | 0.8 | 10.2 | 3.9 | 25.6* | 1.8 | 6.7 | 26.3*
SMILES | NOD2 RIPK2 PPI | TLR9-MyD88 block | Exocytosis inh | TLR4-MyD88 BLA | ABHD5-PLIN5 inh | PRMT1 FP inh | ABHD5-PLIN5 conf | HNF4 split-luc | others
COc1cccc(CNC(=O)[C@H]2CCCN2C(=O)C2CCCN2C(=O)c2ccc(OC)c(F)c2)c1 (some centres not stated) | nt | nt | nt | nt | nt | 1.5 | nt | nt
CCOC(=O)C1=C(C)N(C)C(C)=C(C(=O)OCC)C1c1ccncc1 | 9.0 | -7.3 | -0.7 | 4.6 | -0.7 | 1.2 | nt | nt
O=C(Nc1ccc(Nc2cccnc2)cc1)c1c[nH]c2ccccc12 | nt | nt | nt | nt | nt | 7.5 | nt | nt
O=C(CC(C(=O)O)c1ccc(Cl)cc1)c1ccccc1 (configuration not stated) | 0.4 | 6.8 | -8.2 | -8.3 | 4.1 | -0.9 | nt | nt
COc1ccc(C(=O)/C=C2/C(=O)Nc3ccccc32)cc1OC | 9.8 | 4.9 | -13.4 | nt | 42.9* | 4.7 | 53.4* | 85.1*
O=c1[nH]c(/C=C/c2ccccc2Cl)c([N+](=O)[O-])c(=O)[nH]1 | 13.7 | -9.3 | -6.3 | nt | 39.0* | 8.7 | 71.2* | 61.4*
CCn1c(SCC(=O)N/N=C/C=C/c2ccco2)nnc1-c1ccccc1 | 2.6 | 0.2 | -1.0 | -5.1 | 30.6* | 10.0 | 24.0* | 44.4*
O=C(NCc1ccccc1)[C@H]1CCCN1C(=O)[C@H]1CCCN1C(=O)C1CCCCC1 | nt | nt | nt | nt | nt | -3.1 | nt | nt
Cc1ccc(NC(=S)N(CCN2CCOCC2)Cc2cc3cc4c(cc3[nH]c2=O)OCO4)cc1 | -4.2 | 2.5 | 1.0 | -7.2 | -0.9 | 4.8 | nt | nt
CCOc1cc(CNCCCN2CCOCC2)cc(Br)c1OCC(=O)Nc1cccc(C(F)(F)F)c1 | 5.6 | 2.7 | 41.5 | 3.4 | 24.6* | -1.7 | 16.8 | 15.0*
CN(CC(=O)N1CCCC1)S(=O)(=O)c1ccc(Cl)cc1 | -6.2 | -4.6 | 16.5 | -7.4 | 27.1* | 6.0 | 5.0 | 3.2
CCOC(=O)[C@@H]1CSCCS(=O)(=O)N1Cc1ccccc1 | nt | nt | nt | nt | nt | 2.2 | nt | nt
CCn1c2c(n(C(C)=O)c1=O)C=C(C(=O)N1CCCC1)C(C)C(c1ccccc1)=C2 (configuration not stated) | nt | nt | nt | nt | nt | 3.4 | nt | nt
